From PubChem BioAssay (Tox21)
Values joined by “and” are separate entries in the source; they are usually repeats but may differ in a detail not shown here. Equal entries are not always repeated. Records with an inconclusive call do not appear. The source holds several records for some structures; these can differ, active in one and inactive in another. Active and inactive are the calls of the source. The call rests on the fitted dose curve; in most records, active means well fitted curve in the direction sought with a large enough effect in the repeat runs; inconclusive means weak or mixed curves; inactive means no such curve, though single readings can be large; an effect the other way counts as inactive or inconclusive.

How the values were obtained:
[1] = qHTS RealTime-Glo MT Cell Viability Assay in HEK293 cells - 0 hour (AID 1224880); further: nearly all actives have a fitted effect of over 45% in size; further: potency means the concentration at half of the fitted maximal effect
Procedure, shortened: (§1)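 Kinetic, non-lysing viability readout. Seed HEK293 (600/well) with reagent, incubate 5 h at 37 C/5% CO2, pin 23 nL compound in DMSO, incubate at 37 C, read luminescence at 0, 8, 16, 24, 32, 40 h.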

[2] = A CellTox Green Cytotoxicity Assay to monitor cytotoxicity in HEK293 cells - 32 hour (AID 1224881); further: nearly all actives have a fitted effect of over 40% in size; further: potency means the concentration at half of the fitted maximal effect
Procedure, shortened: (§2)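 Real-time, in one plate: 600 HEK293 cells/well with dead-cell DNA dye, pinned compound after 5 h, 37 C incubation over 40 h; viable cells give no appreciable fluorescence.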

[3] = A CellTox Green Cytotoxicity Assay to monitor cytotoxicity in HepG2 cells - 0 hour (AID 1224882); further: nearly all actives have a fitted effect of over 35% in size; further: potency means the concentration at half of the fitted maximal effect
Procedure, shortened: (§3)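 Cytotoxicity was tracked as dead-cell DNA fluorescence in HepG2 cells treated with test compounds at 37 C; each time-point value comes from one kinetic series spanning 0, 8, 16, 24, 32 and 40 h.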

[4] = A CellTox Green Cytotoxicity Assay to monitor cytotoxicity in HepG2 cells - 32 hour (AID 1224883); further: nearly all actives have a fitted effect of over 50% in size; further: potency means the concentration at half of the fitted maximal effect
Procedure, shortened: as §3

[5] = A CellTox Green Cytotoxicity Assay to monitor cytotoxicity in HEK293 cells - 8 hour (AID 1224884); further: nearly all actives have a fitted effect of over 35% in size; further: potency means the concentration at half of the fitted maximal effect
Procedure, shortened: as §2

[6] = qHTS RealTime-Glo MT Cell Viability Assay in HEK293 cells - 8 hour (AID 1224887); further: nearly all actives have a fitted effect of over 50% in size; further: potency means the concentration at half of the fitted maximal effect
Procedure, shortened: as §1

[7] = qHTS RealTime-Glo MT Cell Viability Assay in HepG2 cells - 0 hour (AID 1224889); further: nearly all actives have a fitted effect of over 50% in size; further: potency means the concentration at half of the fitted maximal effect
Procedure, shortened: (§4)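 HepG2 suspension premixed with RealTime-Glo reagents is plated at 600 cells per well and left 5 h at 37 C/5% CO2. Compounds in DMSO then go in, and bioluminescence reflecting viable cell number is recorded over 40 h.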

[8] = qHTS RealTime-Glo MT Cell Viability Assay in HepG2 cells - 16 hour (AID 1224885); further: nearly all actives have a fitted effect of over 50% in size
Procedure, shortened: as §4

[9] = qHTS RealTime-Glo MT Cell Viability Assay in HEK293 cells - 24 hour (AID 1224886); further: nearly all actives have a fitted effect of over 50% in size; further: potency means the concentration at half of the fitted maximal effect
Procedure, shortened: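 Reads taken at 0, 8, 16, 24, 32 and 40 h from the same wells. HEK293 cells (600/well) carried RealTime-Glo reagents from seeding, with compound added after a 5 h settle at 37 C.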

[10] = A CellTox Green Cytotoxicity Assay to monitor cytotoxicity in HEK293 cells - 16 hour (AID 1224888); further: nearly all actives have a fitted effect of over 35% in size
Procedure, shortened: as §2

Measured: Potency

CC(C)NC(C)C
not listed: [8] | [9] | [10]
inactive: all other assays above

Oc1cc(Cl)ccc1Cl
not listed: [2] | [7]
inactive: all other assays above

CCC(C)c1cc([N+](=O)[O-])cc([N+](=O)[O-])c1O (stereo not drawn)
not listed: [8] | [9]
inactive: all other assays above

Brc1ccc(Oc2cc(Br)c(Br)cc2Br)c(Br)c1
active: [9] 38.9 µM
not listed: [3] | [10]
inactive: all other assays above

Cc1c(COC(=O)[C@@H]2[C@H](/C=C(\Cl)C(F)(F)F)C2(C)C)cccc1-c1ccccc1
inactive: [1] | [2] | [4] | [5] | [6] | [7]

Nc1ccc(Cl)c(Cl)c1
not listed: [3] | [7] | [9]
inactive: all other assays above

CCN(N=O)C(N)=O
not listed: [8] | [9]
inactive: all other assays above

Clc1nc(Cl)nc(Cl)n1
not listed: [3] | [9]
inactive: all other assays above

CC(C)Oc1cc(-n2nc(C(C)(C)C)oc2=O)c(Cl)cc1Cl
active: [9] 30.9 µM
608 nM (active) and inactive: [2]
inactive: [1] | [4] | [5] | [7]

N#Cc1cc(Br)c(O)c(Br)c1
inactive: [1] | [2] | [4] | [5] | [6] | [10]

CC(C)c1ccc(CO)cc1
not listed: [3] | [10]
inactive: all other assays above

Nn1cnnc1
not listed: [3] | [8] | [9]
inactive: all other assays above

CC(C)(c1cc(Cl)c(O)c(Cl)c1)c1cc(Cl)c(O)c(Cl)c1
not listed: [3] | [9]
inactive: all other assays above

CCN(CC)C(=O)SCc1ccc(Cl)cc1
not listed: [2] | [7] | [10]
inactive: all other assays above

CCC(CC)Nc1c([N+](=O)[O-])cc(C)c(C)c1[N+](=O)[O-]
not listed: [2] | [7] | [10]
inactive: all other assays above

CC(C)=CC1C(C(=O)OCc2coc(Cc3ccccc3)c2)C1(C)C (stereo not drawn)
not listed: [2] | [7]
inactive: all other assays above

CNC(=O)Oc1cccc2c1OC(C)(C)O2
not listed: [3] | [9]
inactive: all other assays above

C1=Cc2cccc3cccc1c23
active: [2] 49 µM
not listed: [3] | [9]
inactive: all other assays above

c1cc(OCC2CO2)ccc1Cc1ccc(OCC2CO2)cc1 (stereo not drawn)
not listed: [2] | [7] | [10]
inactive: all other assays above

COc1ccc(C(CN(C)C)C2(O)CCCCC2)cc1 (stereo not drawn)
not listed: [3] | [9] | [10]
inactive: all other assays above

C=CCc1ccc(OC)cc1
not listed: [3]
inactive: all other assays above

C=C(C)C(=O)OCC1CO1 (stereo not drawn)
inactive: [1] | [2] | [4] | [5] | [6] | [7]

O=P(Oc1ccccc1)(Oc1ccccc1)Oc1ccccc1
not listed: [2] | [7] | [10]
inactive: all other assays above

CCC(C)c1ccc(O)cc1 (stereo not drawn)
active: [2] 43.6 µM | [4] 43.6 µM
inactive: [1] | [6] | [7]

C=CCc1ccc2c(c1)OCO2
not listed: [3]
inactive: all other assays above

Cc1ccccc1[N+](=O)[O-]
not listed: [3] | [7] | [8]
inactive: all other assays above

CCCCC(CC)COC(=O)c1ccc(C(=O)OCC(CC)CCCC)c(C(=O)OCC(CC)CCCC)c1 (stereo not drawn)
not listed: [2]
inactive: all other assays above

CCCCNC(=O)n1c(NC(=O)OC)nc2ccccc21
12.2 µM (active) and inactive: [4]
not listed: [2] | [8] | [10]
inactive: all other assays above

CCC(C)(c1ccc(O)cc1)c1ccc(O)cc1
not listed: [2] | [9] | [10]
inactive: all other assays above

c1ccc(-c2cccc(-c3ccccc3)c2)cc1
inactive: [1] | [4] | [5] | [9] | [6] | [10]

ClC1C(Cl)C(Cl)C(Cl)C(Cl)C1Cl (stereo not drawn)
inactive and 49 µM (active): [6]
inactive: [1] | [3] | [7]
inactive and 43.6 µM (active): [4] | [5]

Cc1cc(Cl)ccc1OCCCC(=O)O
not listed: [2] | [3] | [9]
inactive: all other assays above

COP(=S)(OC)Oc1ccc([N+](=O)[O-])cc1
not listed: [2] | [3]
inactive: all other assays above

OCC(O)CO
not listed: [2] | [3] | [8]
inactive: all other assays above

Cc1ccc(N)c(N)c1
not listed: [2] | [9]
inactive: all other assays above

Oc1cc(Cl)ccc1Oc1ccc(Cl)cc1Cl
active: [4] 43 µM and 23.9 µM | [6] 35.5 µM and 23.9 µM
inactive: [1] | [7]
50.1 µM (active) and inactive: [5]

c1ccc(N=Nc2ccccc2)cc1
not listed: [2] | [8] | [10]
inactive: all other assays above

CCOC(=S)S
inactive: [1] | [4] | [5] | [9] | [6] | [10]

C[C@]12CCC(=O)C[C@@H]1CC[C@@H]1[C@@H]2CC[C@]2(C)[C@@H](O)CC[C@@H]12
inactive: [1] | [4] | [5] | [6] | [10]

O=C(O)C(F)(F)C(F)(F)C(F)(F)C(F)(F)C(F)(F)C(F)(F)C(F)(F)F
not listed: [2] | [8] | [10]
inactive: all other assays above

C=C(C)[C@H]1Cc2c(ccc3c2O[C@@H]2COc4cc(OC)c(OC)cc4[C@@H]2C3=O)O1
inactive: [1] | [3] | [5]
active: [4] 27.9 µM and 24.5 µM | [9] 62.5 nM and 12.3 nM and 47.7 nM | [6] 249 nM and 219 nM and 60.1 nM

CNC(=O)N(C)c1nnc(C(C)(C)C)s1
not listed: [2] | [3] | [10]
inactive: all other assays above

C[C@]12CCC(=O)C(O)=C1CC[C@@H]1[C@@H]2CC[C@]2(C)C(=O)CC[C@@H]12
not listed: [2] | [7] | [9]
inactive: all other assays above

Nc1ccc(Cl)cc1N
active: [5] 24.5 µM | [6] 40.4 µM
inactive: [1] | [8]
inactive and 19.5 µM (active): [3]
inactive and 23.2 µM (active): [4]

N#CC(Br)Br
inactive: [1] | [3] | [4] | [5] | [6] | [7]

C=CCN(CC=C)C(=O)C(Cl)Cl
inactive: [1] | [4] | [5] | [8] | [9] | [6]

N#CCCCl
not listed: [2] | [3] | [8]
inactive: all other assays above

O=Cc1ccco1
42.2 µM (active) and inactive: [5]
not listed: [2] | [10]
inactive: all other assays above

CC(C)C(=O)OCC(C)(C)C(OC(=O)C(C)C)C(C)C (stereo not drawn)
not listed: [2]
inactive: all other assays above

CCc1cccc(CC)c1N(COC)C(=O)CCl
not listed: [2] | [7] | [8]
inactive: all other assays above

O=P(O)(O)CCCl
inactive: [1] | [3] | [4] | [5] | [6]

NNC(=S)NN
not listed: [2] | [9]
inactive: all other assays above

CC(C)(OOC(C)(C)c1ccccc1)c1ccccc1
not listed: [2] | [3] | [10]
inactive: all other assays above

Cc1ccc2c(c1N)C(=O)c1ccccc1C2=O
active: [9] 9.67 µM and 7.76 µM | [6] 7.68 µM and 6.92 µM
not listed: [2] | [10]
inactive: all other assays above

O=S(=O)(Oc1ccc(Cl)cc1)c1ccc(Cl)cc1
not listed: [2] | [9]
inactive: all other assays above

O=c1oc2ccccc2c(O)c1C(CC(O)c1ccc(-c2ccc(Br)cc2)cc1)c1ccccc1 (stereo not drawn)
inactive: [3] | [4] | [5] | [6] | [10]
active: [1] 18.4 µM and 12 µM | [7] 20.7 µM and 21.3 µM

COP(=O)(OC)OC
39.2 µM (active) and inactive: [5]
24.7 µM (active) and inactive: [4]
not listed: [2] | [9]
inactive: all other assays above

c1ccc(P(c2ccccc2)c2ccccc2)cc1
not listed: [2] | [10]
inactive: all other assays above
